We go through 40 molecules from PubChem BioAssay (Tox21).

Inconclusive results are not listed. A number with no mark means an inactive call. Activity calls are given as the source filed them. The call rests on the fitted dose curve; in most records, active means well fitted inhibition curve with a large enough effect in the signal ratio in the repeat runs (not every such curve was filed as active); inconclusive means weak or mixed curves, or effect the other way; inactive means no such curve, though single readings can be large or run the other way; the % refers to the signal ratio.
On the % scale 0 is the no-effect control and ±100 the full control effect; potency means the concentration at half of the fitted maximal effect.

In the assay the target is Vitamin D3 receptor (Homo sapiens) (UniProt P11473). The assay is described as follows: qHTS assay to identify small molecule antagonists of the vitamin D receptor (VDR) signaling pathway (AID 743223). The note with it: VDR-UAS-bla HEK293T, beta-lactamase FRET ratio, 16 h; series mostly up to 61 µM; activity change, negative = inhibition: at the top concentration. The source says: U.S. Tox21 Program National Center for Advancing Translational Sciences [NCATS] NIH Chemical Genomics Center [NCGC] U.S. Environmental Protection Agency [EPA] National Institutes of Environmental Health Sciences [NIEHS] National Toxicology Program [NTP] U.S. Food and Drug Administration [FDA] Tox21 Assay Overview: The vitamin D receptor (VDR), a member of nuclear hormone receptor superfamily, plays a critical role in calcium homeostasis and bone metabolism. It is also involved in cell differentiation and growth, and thrombogenicity.
Vitamin D3 receptor (Homo sapiens), sequence (P11473 whole entry, looked up): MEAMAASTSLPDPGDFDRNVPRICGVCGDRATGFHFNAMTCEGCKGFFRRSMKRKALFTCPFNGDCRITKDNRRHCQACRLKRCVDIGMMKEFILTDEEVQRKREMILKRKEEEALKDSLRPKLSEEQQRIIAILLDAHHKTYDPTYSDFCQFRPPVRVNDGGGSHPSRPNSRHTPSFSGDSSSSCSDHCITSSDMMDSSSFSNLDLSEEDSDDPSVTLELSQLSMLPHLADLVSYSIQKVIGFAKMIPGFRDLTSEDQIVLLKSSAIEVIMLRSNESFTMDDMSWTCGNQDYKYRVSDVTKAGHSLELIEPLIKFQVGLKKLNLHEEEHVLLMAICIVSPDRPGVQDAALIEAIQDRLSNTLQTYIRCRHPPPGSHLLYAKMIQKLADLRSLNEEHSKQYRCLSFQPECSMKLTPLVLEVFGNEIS
Tox21 Assay Protocol Summary: VDR-bla cells were dispensed at 2,000 cells/5 uL of assay medium per well into black wall/clear-bottom 1536-well plates using a Multidrop Combi (Thermo Fisher Scientific, Waltham, MA) dispenser. After the assay plates were incubated at a 37C and 5% CO2 for 4 h, 23 nL of compounds dissolved in DMSO, positive controls or DMSO only was transferred to the assay plate by a Pintool station (Kalypsys, San Diego, CA), followed by addition of 1 uL of 1alpha, 25-Dihydroxy Vitamin D3 (3 nM, final concentration in the wells) using a Bioraptr Flying Reagent Dispenser (FRD) workstation (Beckman Coulter, Indianapolis, IN). The plates were incubated at 37C and 5% CO2 for 16 h, and then 1 uL of LiveBLAzerTM B/G FRET substrate was added using a Bioraptr FRD. The plates were incubated at room temperature for 2 h and fluorescence intensity was measured by an Envision plate reader (PerkinElmer, Shelton, CT).
(qHTS replaces the single test concentration by a dilution series.)
Regarding `C/C=C(\C)C(=O)OCc1ccccc1`, the “activity change, negative = inhibition” value was -7.88%. Take `O=C(Oc1cccc2cccnc12)c1ccccc1`: the “activity change, negative = inhibition” value is -10.6%. The same measure, in the same setting: next, `Clc1ccc2cc3ccccc3cc2c1`: 2.26%. For the molecule `CCCCCCCCCCCCCCCC[N+](C)(C)CCN(Cc1ccc(OC)cc1)c1ncccn1`, the Potency was 21.3 µM (active).

As for `Nc1ccc2cc(S(=O)(=O)O)cc(O)c2c1N=Nc1ccccc1C(F)(F)F`, the “activity change, negative = inhibition” value is 6.13%.

For `CC(=O)OCC(C)OC(C)=O` (stereo not given), the “activity change, negative = inhibition” value was -1.43%.

Turning to `CC(C)c1ccc2c(c1)CC[C@H]1[C@](C)(CN)CCC[C@]21C`, the Potency was 49 µM (active).

Take `O=C(N/N=C/c1ccccc1O)c1ccncc1`: the Potency is 19 µM (active). For `Oc1ccc2c(c1)-c1ccccc1C2`, the “activity change, negative = inhibition” value is -9.44%. Take `CCCCCCCCCCCCCCCC(=O)OC[C@H](O)[C@H]1OC(=O)C(O)=C1O`: the “activity change, negative = inhibition” value is -0.717%. Still for that read-out and setting: next, `C/C(=C(/OCCOc1ccc(Cl)cc1)c1ccc(Cl)cc1Cl)n1ccnc1`: 4.86%; `COc1ccc(-c2ccc3cc(C(=O)O)ccc3c2)cc1C12CC3CC(CC(C3)C1)C2`: 11.5%; `O=[N+]([O-])c1ccccc1Nc1ccccc1`: 25.1%. In the case of `Cc1ccc(O)c(C(C)(C)C)c1`, the Potency was 13.8 µM (active). As to `Cc1cc(O)c(C(C)(C)C)cc1C(C)(C)C`, the Potency was 19.5 µM (active).

Regarding `CO[Si](CCCNc1ccccc1)(OC)OC`, the “activity change, negative = inhibition” value is 1.23%. With `Oc1ccc(Cl)cc1Sc1cc(Cl)ccc1O`, the “activity change, negative = inhibition” value was -8.88%. For the molecule `CCCCCCCCCCC=O`, the “activity change, negative = inhibition” value was -13.4% [at 78.8 µM]. In the case of `C=C(C)C(=O)OCC[N+](C)(C)C`, the “activity change, negative = inhibition” value was 5.21%.

Consider `O=C1CCCCCN1SSN1CCCCCC1=O`, for which the “activity change, negative = inhibition” value was 9.47%. Same read-out and setting: in the case of `CCC(N)(CO)CO` it was 6.09% [at 78.8 µM]. For the molecule `CCCCCCCCCCCC(=O)NCCCN(C)C`, the Potency was 27.5 µM (active). `CCC1OCC(COc2ccc(Oc3ccccc3)cc2)O1` (stereo not given): the “activity change, negative = inhibition” value was -3.08%. `Oc1ccc(C2(c3ccc(O)cc3)CC3CC2C2CCCC32)cc1` (stereo not given): the Potency was 47 µM (active). `Cn1cc(C(=O)[C@@H]2CCc3nc[nH]c3C2)c2ccccc21`: the “activity change, negative = inhibition” value is -18.5%. For the molecule `CCCCCCCCCCCCCC[P+](CCCC)(CCCC)CCCC` (tested in a mixture with another compound), the “activity change, negative = inhibition” value is 0.873% [at 78.8 µM]. As for `Nc1ccccc1O`, the “activity change, negative = inhibition” value was 13.3%.

Take `CCCCCCCCCCn1cc[n+](CCCCCCCCCC)c1C`: the Potency was 19.5 µM (active). As to `CCCC1O[C@@H]2C[C@H]3[C@@H]4CCC5=CC(=O)C=C[C@]5(C)[C@H]4[C@@H](O)C[C@]3(C)[C@]2(C(=O)CO)O1` (stereo not given in full), the “activity change, negative = inhibition” value was 4%.

Consider `CCCCCOC(=O)CCCC`, for which the “activity change, negative = inhibition” value is 0.987%. `O=C(NOCC1CC1)c1ccc(F)c(F)c1Nc1ccc(I)cc1Cl`: the “activity change, negative = inhibition” value was 0.0954%. As to `CCCCCCCCCCCCc1ccc(O)cc1`, the Potency was 13.8 µM (active). With `ON=C1CCCC1`, the “activity change, negative = inhibition” value is 1.15% [at 78.8 µM]. On the same count and under the same terms, next, `C[C@]12CCC(=O)C=C1CC[C@@H]1[C@@H]2[C@@H](O)C[C@@]2(C)[C@H]1CC[C@]2(O)C(=O)COC(=O)CCC(=O)O`: 4.73%; `CN(C)CCCOC1(Cc2ccccc2)CCCCCC1`: 12.5%. Turning to `CCCCC(CC)COP(=O)(O)OCC(CC)CCCC` (stereo not given), the “activity change, negative = inhibition” value is -7.68%. For the molecule `CCC(CN)=C(c1ccccc1)c1ccccc1`, the “activity change, negative = inhibition” value is -8.57%. The same measure, in the same setting: in the case of `CCCCCCCCCCCCCCCS(=O)(=O)Oc1ccccc1` it was 13.8%.

On to `Cc1ccc2oc(CN(Cc3ccccc3)C(=O)Nc3c(F)cc(F)cc3F)c(-c3ccc(Cl)cc3)c2c1`, for which the “activity change, negative = inhibition” value was -4.9%. As to `O=C(Nc1ccc(Oc2ccc(Cl)cc2)c(Cl)c1)c1cc(I)cc(I)c1O`, the “activity change, negative = inhibition” value was 1.29%.
